Source: the supplement of paper PMC3484114
± gives the standard deviation.

tested on: OVCAR-3-derived ovarian cancer stem-like cells (spheroids); assay: cell growth relative to untreated control; higher = more growth (less inhibition); settings: 2.29 µM; 96 h
How it was run: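 Percent growth was calculated against untreated wells once blanks were subtracted and Grubbs outliers removed. The cells were OVCAR-3 spheroid-derived stem-like cells, trypsinized and plated at 50,000 cells/mL in stem cell medium on ultra-low attachment 96-well plates for a 24 h preincubation. They were then exposed to compounds at 2.29 uM for 96 h at 37°C, 5% CO2, in 4 replicate wells, and viability was measured by TOX8 resazurin fluorescence (ex 560/em 590 nm) after 4 h.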

Structure (SMILES)	cell growth [%]
CCCCCCC1CC(=O)C1(Cl)Cl (centres undefined)	104 ± 16
C[C@]12CC[C@@H]3c4ccccc4CC[C@H]3[C@@H]1CC[C@@H]2O	229 ± 23
Cc1ccc(S(=O)(=O)c2ccc([N+](=O)[O-])o2)cc1	47.4 ± 31
C=C(C)[C@@H]1CC[C@]2(C(=O)O)CC[C@]3(C)[C@H](CC[C@@H]4[C@@]5(C)CC[C@H](O)C(C)(C)[C@@H]5CC[C@]43C)[C@@H]12	76 ± 22
Nc1nc(N)c2ncn(-c3ccccc3)c2n1	162 ± 19
O=S1(=O)OCCOS(=O)(=O)C1Cc1ccccc1	93.4 ± 15
CN(N=O)C(=O)N[C@@H]1[C@@H](O)[C@H](O)[C@@H](CO)O[C@@H]1O	104 ± 29
O=C(O)c1ccc(NC(c2ccccc2)c2ccc3cccnc3c2O)cc1 (centres undefined)	89.7 ± 46
C=C1CC(COc2cc(=O)oc3ccccc23)(c2ccccc2)OC1=O (centres undefined)	76.3 ± 22
CC(=O)OCc1c2ccccc2c(C)c2c1cc(F)c1ccccc12	85.4 ± 9.4
COc1cc2c3c(c1OC)-c1cc4c(cc1CC3(C#N)N(C(=O)c1ccccc1)CC2)OCO4 (centres undefined)	93.1 ± 24
Cc1c2cc[n+](CCN3CCCCC3)cc2c(C)c2c1[nH]c1ccc(O)cc12	146 ± 52
COc1cc2c(c(OC)c1OC)-c1ccc(OC)c(=O)cc1[C@@H](NC(=O)c1ccccc1)CC2	30.8 ± 5.6
Nc1nc(N)c(-c2cccc(C(F)(F)F)c2)c(Cc2cccc(C(F)(F)F)c2)n1	114 ± 34
BrCCC[P+](c1ccccc1)(c1ccccc1)c1ccccc1	42.9 ± 7.3
CC(C)(C)NCCC(O)c1cc(C(F)(F)F)nc2c(C(F)(F)F)cccc12 (centres undefined)	108 ± 23
Cc1c2c(cc3c1[nH]c1ccccc13)C=NCC2	227 ± 75
CC(C)=CCC(OC(=O)C=C(C)C)C1=CC(=O)c2c(O)ccc(O)c2C1=O (centres undefined)	35 ± 16
[Cl][Pt+2][Cl].[NH-]C1CCCCC1[NH-] (centres undefined)	98.5 ± 28
CCOC(=O)CCn1ncc(Cl)c(Cl)c1=O	74.8 ± 21

Structure (SMILES)	cell growth [%]
Oc1[nH]c2ccccc2c1N=Nc1c(F)c(F)c(F)c(F)c1F	100 ± 13
CCCCCCCCCCNCCSSCc1ccc(Cl)cc1	126 ± 23
CN(C)/N=N/c1nc[nH]c1C(N)=O	164 ± 14
Clc1ccccc1C(c1ccccc1)(c1ccccc1)n1ccnc1	106 ± 13
CN(CCc1ccccn1)c1ccc2c(c1)C(=O)c1ccccc1-2	103 ± 32
N#CC(=S)Nc1ccc(F)cc1	104 ± 19
O=C(CC1(O)C(=O)Nc2c(Cl)cc(Cl)cc21)c1cccc2ccccc12 (centres undefined)	90.9 ± 16
NC(=O)c1csc(C2OC(CO)C(O)C2O)n1 (centres undefined)	90.6 ± 11
Nc1ccccc1C(=O)NC(=O)Nc1ccc(Oc2ncc(Br)cn2)c(Cl)c1	61.6 ± 21
S=c1nc[nH]c2nc[nH]c12	95.2 ± 8.4
CC(=O)OCc1cc(=O)n(C)c2c3c4c(cc12)c(C)cc(=O)n4CO3	95.1 ± 21
Cc1ccc([S+](c2ccccc2)c2cc(C)ccc2C)cc1.O=C(OC(C(=O)[O-])C(OC(=O)c1ccccc1)C(=O)O)c1ccccc1 (centres undefined)	43.6 ± 5.1
CN(C)c1ccc(C=c2c3ccccc3n3c2cc(-c2ccc(Cl)cc2)[n+]3C)cc1	39.7 ± 12
CC1OC1C(=O)C1(O)C(C)C(O)C23OC2(C(O)c2c(O)cccc2C3=O)C1O (centres undefined)	23.6 ± 6.9
CO[C@H]1C[C@@H]2CC[C@@H](C)[C@@](O)(O2)C(=O)C(=O)N2CCCC[C@H]2C(=O)O[C@H]([C@H](C)C[C@@H]2CC[C@@H](O)[C@H](OC)C2)CC(=O)[C@H](C)/C=C(\C)[C@@H](O)[C@@H](OC)C(=O)[C@H](C)C[C@H](C)/C=C/C=C/C=C/1C	97 ± 21
O=C1Oc2ccccc2C(=O)/C1=C1\C=C(c2ccccc2)SS1	158 ± 71
Cc1c2oc3c(C)ccc(C(=O)N[C@@H]4C(=O)N[C@H](C(C)C)C(=O)N5CCC[C@H]5C(=O)N(C)CC(=O)N(C)[C@@H](C(C)C)C(=O)O[C@@H]4C)c3nc-2c(C(=O)N[C@@H]2C(=O)N[C@H](C(C)C)C(=O)N3CCC[C@H]3C(=O)N(C)CC(=O)N(C)[C@@H](C(C)C)C(=O)O[C@@H]2C)c(N)c1=O	8.44 ± 3.9
Cc1c2ccncc2c(C)c2c1sc1ccccc12	120 ± 13
CCOC(=O)Cc1cc(=O)oc2cc(O)ccc12	80.4 ± 11
